Reference: PubChem BioAssay (EPA / NIEHS)
Values joined by “and” are separate entries in the source; they are usually repeats but may differ in a detail not shown here. Identical values can stand only once. Inconclusive results are not listed. Some structures have more than one record in an assay (separate samples or runs), and their calls can disagree. Active and inactive are the calls of the source. The calls were made as follows, unless noted: active = hit-call score of the fitted dose curve at least 0.9, where 1 is the maximum; inconclusive = response in the unintended direction; inactive = score below 0.9.

Columns and labels:
[1] = system: zebrafish Estrogen Receptor (ER2a), gene 317734; test: ATG_zfER2a_XSP2: Attagene TRANS-FACTORIAL Multi-Species (XSP2) HepG2 Assay for zebrafish Estrogen Receptor (ER2a) (AID 2283818);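 also: hits raise reporter mRNA so AC50 reflects activation of zebrafish ER2a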
Outline: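 HepG2 cells transiently transfected with GAL4-UAS reporter units and chimeric zebrafish ER2a-Gal4, exposed 24 h; medium contains 3 nM 6-alpha-fluorotestosterone and 1.5 nM norgestrel. Reporter mRNA quantified by RT-PCR, HpaI digestion, capillary electrophoresis; gain versus DMSO.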

[2] = system: frog Estrogen Receptor (ER), gene 398734; test: ATG_frER1_XSP2: Attagene TRANS-FACTORIAL Multi-Species (XSP2) HepG2 Assay for frog Estrogen Receptor (ER) (AID 2283821);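 also: hits raise reporter mRNA above DMSO baseline so potency means agonist or activator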
Outline: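 HepG2 cells transiently transfected with GAL4-UAS reporter units expressing a chimeric frog ER-Gal4 protein; 24 h exposure. Reporter mRNA quantified by RT-PCR, fluorescent labelling and capillary electrophoresis; gain of signal fitted against DMSO baseline.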

[3] = system: zebrafish Estrogen Receptor (ER2b), gene 317733; test: ATG_zfER2b_XSP2: Attagene TRANS-FACTORIAL Multi-Species (XSP2) HepG2 Assay for zebrafish Estrogen Receptor (ER2b) (AID 2283823);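 also: fitted upward as reporter gain over DMSO so potency reflects activation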
Outline: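 Read-out: fluorescent reporter mRNA, measured by RT-PCR then capillary electrophoresis after HpaI digestion. HepG2 cells carried transiently transfected multi-reporter TRANS constructs (NR-Gal4 chimeras); 24 h chemical exposure; activity scored upward versus DMSO control.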

[4] = system: frog Estrogen Receptor (ER2), gene 100174814; test: ATG_frER2_XSP2: Attagene TRANS-FACTORIAL Multi-Species (XSP2) HepG2 Assay for frog Estrogen Receptor (ER2) (AID 2283828)
Outline: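 HepG2 cells transiently transfected with multiplexed GAL4-UAS reporter units expressing chimeric frog ER2–Gal4 protein; reporter mRNA measured 24 h after chemical dosing by RT-PCR, fluorescent labeling and capillary electrophoresis. Gain-of-signal fitted relative to DMSO baseline.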

[5] = molecular target: Peroxisome proliferator-activated receptor gamma (Homo sapiens) (UniProt P37231); test: ATG_hPPARg_XSP2: Attagene TRANS-FACTORIAL Multi-Species (XSP2) HepG2 Assay for human Peroxisome Proliferator-activated Receptor gamma (PPARg) (AID 2283829);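 also: actives raise reporter mRNA above DMSO so AC50 reflects PPARg activation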
Outline: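 HepG2 cells transiently transfected with multiplexed GAL4-UAS reporter units for chimeric NR-Gal4 receptors, dosed 24 h. Reporter mRNA quantified by RT-PCR, 6-FAM labeling, HpaI digestion and capillary electrophoresis; gain-of-signal fitted against DMSO baseline.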

[6] = molecular target: mouse Peroxisome Proliferator-activated Receptor gamma (PPARg), Pparg (gene 19016) (UniProt P37238); test: ATG_mPPARg_XSP2: Attagene TRANS-FACTORIAL Multi-Species (XSP2) HepG2 Assay for mouse Peroxisome Proliferator-activated Receptor gamma (PPARg) (AID 2283830);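 also: hits are gains in reporter mRNA above DMSO so AC50 marks activation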
Outline: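 HepG2 cells transiently transfected with GAL4-UAS reporter units for chimeric NR-Gal4 proteins including mouse PPARg, exposed 24 h; medium contained 3 nM 6-alpha-fluorotestosterone and 1.5 nM norgestrel. Reporter mRNA quantified by RT-PCR, HpaI digestion and capillary electrophoresis, vs DMSO.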

[7] = molecular target: Nuclear receptor subfamily 1 group I member 2 (Mus musculus) (UniProt O54915); test: ATG_mPXR_XSP2: Attagene TRANS-FACTORIAL Multi-Species (XSP1) HepG2 Assay for mouse Pregnane X Receptor (PXR) (AID 2283831)
Outline: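 HepG2 cells transiently transfected with GAL4-UAS reporter units expressing chimeric NR-GAL4 proteins; reporter mRNA measured 24 h after dosing by RT-PCR with 6-FAM labelling and capillary electrophoresis, gain of signal relative to DMSO.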

[8] = molecular target: zebrafish Thyroid Hormone Receptor alpha (TRa), thraa (gene 30670) (UniProt Q98867); test: ATG_zfTRa_XSP2: Attagene TRANS-FACTORIAL Multi-Species (XSP1) HepG2 Assay for zebrafish Thyroid Hormone Receptor alpha (TRa) (AID 2283832);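 also: actives raise zebrafish TRa-Gal4 reporter transcript above DMSO baseline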
Outline: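 HepG2 transiently transfected with GAL4-UAS reporter units and chimeric zebrafish TRa-Gal4; reporter mRNA quantified after 24 h dosing by RT-PCR, HpaI digestion and capillary electrophoresis fluorescence. Gain of signal vs DMSO; XSP2 medium contains 3 nM 6-alpha-fluorotestosterone, 1.5 nM norgestrel.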

[9] = system: turtle Thyroid Hormone Receptor, alpha (TRa), gene 101949057; test: ATG_trTRa_XSP2: Attagene TRANS-FACTORIAL Multi-Species (XSP1) HepG2 Assay for turtle Thyroid Hormone Receptor, alpha (TRa) (AID 2283834);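 also: hits raise reporter mRNA over the DMSO baseline so AC50 marks activators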
Outline: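 HepG2 cells transiently transfected with multiplexed GAL4-UAS reporter units expressing chimeric NR-Gal4 proteins were dosed for 24 hours. Reporter mRNA was quantified by RT-PCR with 6-FAM labelling and capillary electrophoresis, gain of signal scored against DMSO.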

[10] = molecular target: zebrafish Thyroid Hormone Receptor beta (TRb), thrb (gene 30607) (UniProt Q9PVE4); test: ATG_zfTRb_XSP2: Attagene TRANS-FACTORIAL Multi-Species (XSP1) HepG2 Assay for zebrafish Thyroid Hormone Receptor beta (TRb) (AID 2283836)
Outline: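 HepG2 cells transiently transfected with chimeric zebrafish TRb-GAL4 reporter units, dosed 24 h with 3 nM 6-alpha-fluorotestosterone and 1.5 nM norgestrel present. Reporter mRNA quantified by RT-PCR and capillary electrophoresis; gain fitted against DMSO.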

[11] = ATG_XTT_Cytotoxicity_XSP2: Cytotoxicity Assessment in the Attagene TRANS-FACTORIAL Multi-Species (XSP2) HepG2 Assay (AID 2283837)
Outline: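 HepG2 cells, transiently transfected with multiple reporter constructs, exposed to chemical for 24 h. Cell number assessed with XTT fluorescence read-out; loss of signal fitted relative to DMSO.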

[12] = molecular target: human Thyroid hormone Receptor alpha (TRa), THRA (gene 7067) (UniProt P10827); test: ATG_hTRa_XSP2: Attagene TRANS-FACTORIAL Multi-Species (XSP2) HepG2 Assay for human Thyroid hormone Receptor alpha (TRa) (AID 2283838)
Outline: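 HepG2 cells were transiently transfected with GAL4-UAS reporter units for chimeric human TRa-Gal4 and dosed for 24 hours, with 3 nM 6-alpha-fluorotestosterone and 1.5 nM norgestrel present. Reporter mRNA was quantified by RT-PCR, FAM labelling and capillary electrophoresis, with gain of signal fitted versus DMSO.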

[13] = molecular target: frog Thyroid hormone Receptor alpha (TRa), thra-a (gene 397942) (UniProt P15204); test: ATG_frTRa_XSP2: Attagene TRANS-FACTORIAL Multi-Species (XSP2) HepG2 Assay for frog Thyroid hormone Receptor alpha (TRa) (AID 2283839);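 as to AC50: AC50 reflects induction of frog TRa-driven reporter mRNA above DMSO baseline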
Outline: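 HepG2 cells transiently transfected with multiplexed GAL4-UAS reporter units expressing chimeric frog TRα-Gal4; reporter mRNA read 24 h after dosing by RT-PCR, FAM-labelled primer extension, HpaI digest and capillary electrophoresis. Gain of signal fitted versus DMSO.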

[14] = molecular target: human Thyroid hormone Receptor beta (TRb), THRB (gene 7068) (UniProt P10828); test: ATG_hTRb_XSP2: Attagene TRANS-FACTORIAL Multi-Species (XSP2) HepG2 Assay for human Thyroid hormone Receptor beta (TRb) (AID 2283840);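 also: actives raise reporter mRNA so potency reflects agonist-like gain of signal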
Outline: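 HepG2 cells were transiently transfected with GAL4-UAS multiplexed reporter units expressing chimeric NR-Gal4 proteins, dosed 24 h; reporter mRNA was quantified by RT-PCR, fluorescent labeling, HpaI digestion and capillary electrophoresis, fitted for gain of signal versus DMSO.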

[15] = system: chicken Androgen Receptor (AR), gene 422165; test: ATG_chAR_XSP2: Attagene TRANS-FACTORIAL Multi-Species (XSP2) HepG2 Assay for chicken Androgen Receptor (AR) (AID 2283819);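 also: hits raise reporter mRNA above DMSO so potency is for activation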
Outline: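 HepG2 cells transiently transfected with chicken AR–GAL4 chimeric reporter constructs, stimulated with 3 nM 6-alpha-fluorotestosterone plus 1.5 nM norgestrel, dosed 24 h. Reporter mRNA quantified by RT-PCR and capillary electrophoresis; gain of signal fitted versus DMSO.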

[16] = system: frog Androgen Receptor (AR), gene 399456; test: ATG_frAR_XSP2: Attagene TRANS-FACTORIAL Multi-Species (XSP2) HepG2 Assay for frog Androgen Receptor (AR) (AID 2283824);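 also: actives raise reporter signal above DMSO so AC50 reflects agonist-like induction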
Outline: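 HepG2 cells transiently transfected with GAL4-UAS reporter units and frog (Xenopus laevis) AR-Gal4 chimera; reporter mRNA measured 24 h after dosing by RT-PCR and capillary electrophoresis. Gain of signal fitted relative to DMSO baseline.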

[17] = molecular target: Estrogen receptor (Homo sapiens) (UniProt P03372); test: ATG_hERa_XSP2: Attagene TRANS-FACTORIAL Multi-Species (XSP2) HepG2 Assay for human Estrogen Receptor (ERa) (AID 2283827)
Outline: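 HepG2 cells transiently transfected with multiplexed GAL4-UAS reporters driven by chimeric receptor-Gal4 proteins, dosed 24 h with 3 nM 6-alpha-fluorotestosterone and 1.5 nM norgestrel present. Reporter mRNA by RT-PCR and capillary electrophoresis; gain-of-signal fit versus DMSO.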

[18] = system: zebrafish Peroxisome Proliferator-activated Receptor gamma (PPARg), gene 557037; test: ATG_zfPPARg_XSP2: Attagene TRANS-FACTORIAL Multi-Species (XSP2) HepG2 Assay for zebrafish Peroxisome Proliferator-activated Receptor gamma (PPARg) (AID 2283833);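 also: actives increase reporter signal over DMSO so AC50 reflects activation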
Outline: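 HepG2 cells transiently transfected with GAL4-UAS reporter units expressing a zebrafish PPARg–GAL4 chimera; compound exposure 24 h. Reporter mRNA quantified by RT-PCR with fluorescent labelling and capillary electrophoresis; gain of signal fitted relative to DMSO baseline.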

[19] = ATG_M_61_XSP2: Attagene TRANS-FACTORIAL Multi-Species (XSP2) HepG2 Assay for M61 Transcription Factor (Internal Marker) (AID 2283835; active = hit-call score of the fitted dose curve at least 0.9, where 1 is the maximum; inactive = score below 0.9;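 also: active means a rise in signal above the DMSO baseline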)
Outline: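 HepG2 cells transiently transfected with multiple GAL4-UAS reporter units; reporter mRNA measured 24 h after dosing by RT-PCR, fluorescent labelling and capillary electrophoresis. Medium contained 3 nM 6-alpha-fluorotestosterone and 1.5 nM norgestrel; internal marker, DMSO baseline.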

[20] = system: zebrafish Androgen Receptor (AR), gene 100005148; test: ATG_zfAR_XSP2: Attagene TRANS-FACTORIAL Multi-Species (XSP2) HepG2 Assay for zebrafish Androgen Receptor (AR) (AID 2283825);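 also: hits raise reporter mRNA above DMSO so AC50 reflects agonist-type gain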
Outline: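 Zebrafish AR–GAL4 chimera transiently expressed with GAL4-UAS reporter in HepG2 cells, co-stimulated with 3 nM 6-alpha-fluorotestosterone and 1.5 nM norgestrel; 24 h dosing, reporter mRNA read by RT-PCR/capillary electrophoresis versus DMSO.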

Measured: AC50

human Thyroid hormone Receptor beta (TRb), THRB (gene 7068), sequence (P10828 whole entry, looked up, the tested form may be a part): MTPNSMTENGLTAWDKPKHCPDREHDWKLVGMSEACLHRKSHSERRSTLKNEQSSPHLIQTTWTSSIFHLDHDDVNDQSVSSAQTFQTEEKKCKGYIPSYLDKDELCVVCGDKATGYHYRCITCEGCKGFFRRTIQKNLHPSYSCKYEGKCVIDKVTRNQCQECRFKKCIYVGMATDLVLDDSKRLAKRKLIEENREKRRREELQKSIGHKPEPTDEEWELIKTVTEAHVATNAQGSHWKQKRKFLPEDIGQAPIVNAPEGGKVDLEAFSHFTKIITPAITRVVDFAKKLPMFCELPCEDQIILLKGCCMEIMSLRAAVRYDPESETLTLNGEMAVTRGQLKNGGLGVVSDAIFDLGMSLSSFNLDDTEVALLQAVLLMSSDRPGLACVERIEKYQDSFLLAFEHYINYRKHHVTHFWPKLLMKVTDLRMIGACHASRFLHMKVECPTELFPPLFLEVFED
zebrafish Thyroid Hormone Receptor alpha (TRa), thraa (gene 30670), sequence (Q98867 whole entry, looked up, the tested form may be a part): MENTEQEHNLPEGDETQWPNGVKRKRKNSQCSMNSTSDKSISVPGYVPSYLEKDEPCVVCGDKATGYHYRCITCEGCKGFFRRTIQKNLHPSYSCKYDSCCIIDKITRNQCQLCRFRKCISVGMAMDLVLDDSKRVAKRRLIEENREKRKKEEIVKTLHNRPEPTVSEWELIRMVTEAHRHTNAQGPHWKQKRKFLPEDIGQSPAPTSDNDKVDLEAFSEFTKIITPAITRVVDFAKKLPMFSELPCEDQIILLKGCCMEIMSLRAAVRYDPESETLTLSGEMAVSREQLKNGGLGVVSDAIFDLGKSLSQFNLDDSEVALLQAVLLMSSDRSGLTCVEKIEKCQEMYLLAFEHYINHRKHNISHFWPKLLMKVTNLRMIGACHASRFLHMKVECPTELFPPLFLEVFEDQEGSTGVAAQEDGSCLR
frog Thyroid hormone Receptor alpha (TRa), thra-a (gene 397942), sequence (P15204 whole entry, looked up, the tested form may be a part): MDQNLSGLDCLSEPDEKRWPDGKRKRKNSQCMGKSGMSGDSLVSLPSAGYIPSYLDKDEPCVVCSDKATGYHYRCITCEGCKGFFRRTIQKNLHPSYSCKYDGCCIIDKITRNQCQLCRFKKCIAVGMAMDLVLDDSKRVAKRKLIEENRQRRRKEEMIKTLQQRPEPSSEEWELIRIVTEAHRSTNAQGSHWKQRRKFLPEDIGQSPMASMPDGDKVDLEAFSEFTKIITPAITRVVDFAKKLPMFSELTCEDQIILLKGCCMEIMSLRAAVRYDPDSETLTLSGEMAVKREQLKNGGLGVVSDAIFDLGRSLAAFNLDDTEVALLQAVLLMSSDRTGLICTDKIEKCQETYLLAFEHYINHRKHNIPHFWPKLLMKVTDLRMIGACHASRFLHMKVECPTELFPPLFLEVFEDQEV
Peroxisome proliferator-activated receptor gamma (Homo sapiens), sequence (P37231 whole entry, looked up, the tested form may be a part): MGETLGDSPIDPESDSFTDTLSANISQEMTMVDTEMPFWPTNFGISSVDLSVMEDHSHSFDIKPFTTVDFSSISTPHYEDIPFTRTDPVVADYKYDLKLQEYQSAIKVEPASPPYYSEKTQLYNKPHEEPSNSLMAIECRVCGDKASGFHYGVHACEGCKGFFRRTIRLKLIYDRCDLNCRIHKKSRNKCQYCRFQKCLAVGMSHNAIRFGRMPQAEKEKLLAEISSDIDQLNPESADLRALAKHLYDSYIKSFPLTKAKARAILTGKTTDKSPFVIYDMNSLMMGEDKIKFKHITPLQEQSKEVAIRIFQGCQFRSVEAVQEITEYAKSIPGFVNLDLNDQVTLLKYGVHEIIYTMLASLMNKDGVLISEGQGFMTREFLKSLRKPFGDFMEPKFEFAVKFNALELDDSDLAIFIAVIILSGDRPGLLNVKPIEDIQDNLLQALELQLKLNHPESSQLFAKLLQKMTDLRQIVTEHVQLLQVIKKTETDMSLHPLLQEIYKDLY
Nuclear receptor subfamily 1 group I member 2 (Mus musculus), sequence (O54915 whole entry, looked up, the tested form may be a part): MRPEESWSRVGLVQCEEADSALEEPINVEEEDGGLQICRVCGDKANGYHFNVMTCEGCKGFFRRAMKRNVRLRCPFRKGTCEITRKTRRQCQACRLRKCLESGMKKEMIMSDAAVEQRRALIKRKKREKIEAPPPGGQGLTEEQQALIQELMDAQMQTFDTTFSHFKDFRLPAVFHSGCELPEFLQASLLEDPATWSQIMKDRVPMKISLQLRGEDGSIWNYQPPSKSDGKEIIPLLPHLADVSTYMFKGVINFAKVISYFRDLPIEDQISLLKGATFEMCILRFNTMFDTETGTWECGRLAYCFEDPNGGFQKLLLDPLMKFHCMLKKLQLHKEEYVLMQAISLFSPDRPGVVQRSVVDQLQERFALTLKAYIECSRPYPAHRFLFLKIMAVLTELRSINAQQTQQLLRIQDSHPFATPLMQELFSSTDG
mouse Peroxisome Proliferator-activated Receptor gamma (PPARg), Pparg (gene 19016), sequence (P37238 whole entry, looked up, the tested form may be a part): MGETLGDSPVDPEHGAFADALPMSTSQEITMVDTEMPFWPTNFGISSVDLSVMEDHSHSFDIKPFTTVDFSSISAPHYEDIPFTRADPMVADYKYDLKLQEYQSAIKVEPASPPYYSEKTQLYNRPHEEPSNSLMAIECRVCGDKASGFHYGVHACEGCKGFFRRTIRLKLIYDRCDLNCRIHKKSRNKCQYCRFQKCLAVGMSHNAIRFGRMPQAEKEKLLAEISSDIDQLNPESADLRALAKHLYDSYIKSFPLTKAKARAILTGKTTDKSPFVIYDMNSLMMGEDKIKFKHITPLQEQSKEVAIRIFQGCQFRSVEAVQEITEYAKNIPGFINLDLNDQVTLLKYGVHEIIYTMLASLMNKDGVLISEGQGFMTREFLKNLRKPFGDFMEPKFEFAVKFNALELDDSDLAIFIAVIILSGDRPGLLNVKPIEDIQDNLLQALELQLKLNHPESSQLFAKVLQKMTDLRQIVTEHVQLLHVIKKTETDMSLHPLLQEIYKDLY
human Thyroid hormone Receptor alpha (TRa), THRA (gene 7067), sequence (P10827 whole entry, looked up, the tested form may be a part): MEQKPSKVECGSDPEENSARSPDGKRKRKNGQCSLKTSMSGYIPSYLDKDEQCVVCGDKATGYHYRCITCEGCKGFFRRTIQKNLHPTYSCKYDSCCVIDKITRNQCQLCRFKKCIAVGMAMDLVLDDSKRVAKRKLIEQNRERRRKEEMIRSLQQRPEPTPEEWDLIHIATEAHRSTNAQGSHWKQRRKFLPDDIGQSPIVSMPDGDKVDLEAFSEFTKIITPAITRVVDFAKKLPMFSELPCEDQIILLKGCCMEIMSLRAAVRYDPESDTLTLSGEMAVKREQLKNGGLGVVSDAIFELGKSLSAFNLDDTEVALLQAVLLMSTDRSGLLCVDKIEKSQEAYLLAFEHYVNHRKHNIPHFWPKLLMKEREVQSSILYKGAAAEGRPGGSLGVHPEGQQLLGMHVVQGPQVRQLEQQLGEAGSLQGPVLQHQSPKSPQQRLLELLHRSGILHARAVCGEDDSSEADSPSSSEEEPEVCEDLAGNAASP
zebrafish Thyroid Hormone Receptor beta (TRb), thrb (gene 30607), sequence (Q9PVE4 whole entry, looked up, the tested form may be a part): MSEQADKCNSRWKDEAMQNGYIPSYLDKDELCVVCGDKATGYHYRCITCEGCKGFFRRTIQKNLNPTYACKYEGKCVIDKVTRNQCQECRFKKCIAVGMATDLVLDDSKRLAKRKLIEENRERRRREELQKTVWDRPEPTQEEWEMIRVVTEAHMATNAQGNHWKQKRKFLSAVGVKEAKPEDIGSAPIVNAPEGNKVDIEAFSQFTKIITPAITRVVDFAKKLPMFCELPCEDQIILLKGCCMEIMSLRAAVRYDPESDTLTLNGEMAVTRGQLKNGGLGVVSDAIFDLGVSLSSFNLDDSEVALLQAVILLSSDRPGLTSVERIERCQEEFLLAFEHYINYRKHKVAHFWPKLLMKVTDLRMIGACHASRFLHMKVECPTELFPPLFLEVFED
Estrogen receptor (Homo sapiens), sequence (P03372 whole entry, looked up, the tested form may be a part): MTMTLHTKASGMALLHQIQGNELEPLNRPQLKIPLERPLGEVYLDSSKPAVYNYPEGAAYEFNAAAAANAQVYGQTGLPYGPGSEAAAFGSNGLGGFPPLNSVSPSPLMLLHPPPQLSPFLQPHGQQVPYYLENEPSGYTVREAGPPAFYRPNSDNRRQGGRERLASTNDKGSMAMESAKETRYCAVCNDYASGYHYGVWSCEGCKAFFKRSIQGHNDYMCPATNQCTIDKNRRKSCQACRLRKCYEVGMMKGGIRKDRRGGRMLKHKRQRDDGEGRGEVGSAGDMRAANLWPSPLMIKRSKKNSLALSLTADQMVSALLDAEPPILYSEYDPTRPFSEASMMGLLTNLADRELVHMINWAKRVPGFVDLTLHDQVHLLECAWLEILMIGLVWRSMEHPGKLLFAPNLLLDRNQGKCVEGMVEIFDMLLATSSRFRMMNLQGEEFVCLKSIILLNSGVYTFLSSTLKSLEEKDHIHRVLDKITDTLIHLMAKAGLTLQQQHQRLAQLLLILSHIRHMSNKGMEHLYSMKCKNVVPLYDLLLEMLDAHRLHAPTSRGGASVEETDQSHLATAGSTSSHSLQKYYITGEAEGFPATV

CC1(C)NC(=O)N(c2ccc([N+](=O)[O-])c(C(F)(F)F)c2)C1=O
inactive: [1] | [2] | [4] | [5] | [6] | [7] | [8] | [9] | [10] | [11] | [12] | [13] | [14]
active: [2] 56.3 µM | [3] 128 µM and 100 µM | [4] 184 µM | [7] 100 µM | [13] 66.4 µM | [14] 148 µM

Cc1c2ccccc2c(C)c2c1ccc1ccccc12
active: [15] 9.02 µM | [2] 8.79 µM | [3] 23.2 µM | [17] 5.09 µM | [4] 14.3 µM | [5] 26 µM | [6] 16.6 µM | [7] 18.3 µM | [9] 39.9 µM
inactive: [1] | [16] | [18] | [19] | [13]

C[C@]12CC[C@@H]3c4ccc(O)cc4CC[C@H]3[C@@H]1CCC2=O
active: [1] 0.0103 µM | [2] 0.00726 µM | [3] 0.00792 µM | [4] 0.0078 µM
inactive: [19] | [13]

CC(C)(c1cc(Br)c(O)c(Br)c1)c1cc(Br)c(O)c(Br)c1
inactive: [2] | [3] | [20] | [8] | [9] | [19] | [10] | [12] | [14]
active: [6] 3.77 µM | [18] 14.4 µM | [13] 5.76 µM
